Measurements taken from PubChem BioAssay AID1851 (National Center for Advancing Translational Sciences (NCATS), 2009).
The campaign covered roughly 16,000 compounds. About 5,100 (32%) were called active. Another 25% or so got no clear call; they are omitted. The list shows a part of the results. Values without a mark were called inactive. Calls follow the shape of the dose curve; as a rule, active = well fitted curve in the direction sought with a large enough effect; inconclusive = small, poorly fitted or top-dose-only effect, or effect the other way; inactive = no such curve, though single readings can be large or run the other way.
% is scaled to controls: 0 for no effect and ±100 for the full control effect.

What follows are compounds tested against Cytochrome P450 3A4 (Homo sapiens) (UniProt P08684) (assay: Cytochrome panel assay with activity outcomes). Details: recombinant CYP, pro-luciferin dealkylation, luminescence, p450-cyp3a4; series mostly up to 57.1 µM; activity, negative = inhibition: at the top concentration.
Cytochrome P450 3A4 (Homo sapiens), sequence (P08684 whole entry, looked up): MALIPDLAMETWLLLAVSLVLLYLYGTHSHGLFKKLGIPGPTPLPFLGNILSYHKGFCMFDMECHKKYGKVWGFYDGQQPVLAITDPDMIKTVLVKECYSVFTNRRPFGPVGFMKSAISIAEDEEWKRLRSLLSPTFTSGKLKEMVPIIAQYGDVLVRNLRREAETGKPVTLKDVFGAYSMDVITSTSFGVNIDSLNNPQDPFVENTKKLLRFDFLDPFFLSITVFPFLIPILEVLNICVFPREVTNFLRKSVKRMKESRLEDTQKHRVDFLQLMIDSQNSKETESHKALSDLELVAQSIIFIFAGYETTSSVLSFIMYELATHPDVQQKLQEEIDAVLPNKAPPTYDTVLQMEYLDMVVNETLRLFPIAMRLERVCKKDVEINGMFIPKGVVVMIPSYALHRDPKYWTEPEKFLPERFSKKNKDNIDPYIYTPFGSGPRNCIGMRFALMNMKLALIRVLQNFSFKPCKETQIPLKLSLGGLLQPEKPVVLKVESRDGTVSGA
For `CSc1ccc(NC(=O)NCCN2CCc3ccccc3C2)cc1`, the “activity, negative = inhibition” value was -27.6%.
For `CCNC(=S)NNC(=O)Cc1ccccc1`, the “activity, negative = inhibition” value was 7.45%.
`CC(C)=CC(=O)OCC(=O)Nc1ncc(Cl)c(C)c1Cl` was tested, and the “activity, negative = inhibition” value was -10.4%.
With `CCC(C)(C)N=C(NC#N)Nc1cccnc1` the AC50 was 5.01 µM (active).
`CCCSc1nnc(CSc2nc3nc(C)cc(C)n3n2)o1` showed an activity, negative = inhibition of 5.19% [at 11.4 µM].
With `Cc1nn(C(=O)c2ccco2)c(C)c1Sc1ccc(Br)cc1` the “activity, negative = inhibition” value was -4.98%.
`COCCNC(=O)CCn1c(=O)oc2ccccc21` was tested, and the “activity, negative = inhibition” value was -1.1%.
With `CCCCN1C(=O)CN(CCc2ccccc2)C(=O)C1c1ccc(OC)cc1` (configuration not stated) the AC50 was 7.94 µM (active).
`COc1cccc2c1C(=N)c1c(O)c3c(c(O)c1C2=O)C[C@](O)(C(C)=O)C[C@@H]3O[C@H]1C[C@H](N)[C@@H](O)[C@H](C)O1` was tested, and the activity, negative = inhibition was -16% [at 11.4 µM].
With `COc1cc2c(cc1OC)C(C(=O)Nc1ccc3c(c1)OCCO3)C(c1cccnc1)N(C)C2=O` (configuration not stated) the AC50 was 28.2 µM (active).
With `CCCCC(=O)Nc1sc2c(c1C(=O)OCC)CCC(C=O)=C2Cl` the AC50 was 15.8 µM (active).
With `CCOc1ccc(NC(=S)NC(=O)/C=C/c2ccc(C)cc2)c([N+](=O)[O-])c1` the “activity, negative = inhibition” value was 5.31%.
With `[N-]=[N+]=NC[C@@H]1O[C@@H](n2cnc3c(N)ncnc32)[C@@H]2O[C@@H]21` the activity, negative = inhibition was -11.8% [at 11.4 µM].
In the case of `COc1cc(NC(=O)c2ccccc2Cl)ccc1NC(=O)c1ccco1`, the AC50 is reported as 14.1 µM (active).
In the case of `CCNC(=O)COC(=O)c1cc(-c2ccc(OC)cc2)nc2ccccc12`, the AC50 is reported as 14.1 µM (active).
In the case of `C=CCn1c(=O)c2c(nc(-c3ccc(S(=O)(=O)O)cc3)n2C)n(C)c1=O`, the “activity, negative = inhibition” value is reported as 2.84%.
Compound `CCCCNC(=O)NS(=O)(=O)c1cnccc1Sc1ccc(Cl)cc1` has an activity, negative = inhibition of -25.5% [at 2.29 µM].
`CC(/C=N/NC(=O)c1cccc([N+](=O)[O-])c1)=C\c1ccccc1` was tested, and the “activity, negative = inhibition” value was -14.1%.
In the case of `CCOc1ccc(C(=O)Nc2ccc(Cl)cn2)cc1Cl`, the “activity, negative = inhibition” value is reported as -26.9%.
For `O=C(COC(=O)c1cccnc1Nc1cccc(C(F)(F)F)c1)NCc1ccc2c(c1)OCO2`, the AC50 was 0.501 µM (active).
`COc1ccc(S(=O)(=O)N2CCN(CC(=O)Nc3cc(OC)cc(OC)c3)CC2)cc1` was tested, and the AC50 was 3.98 µM (active).
In the case of `O=C(c1csnn1)N1CCC2(CCCN(c3ccccc3)C2)CC1`, the AC50 is reported as 12.6 µM (active).
`C/C(=N\NC(=S)Nc1cccc(C)c1)c1ccccc1` was tested, and the AC50 was 8.91 µM (active).
With `C/C(=N\Nc1ccc([N+](=O)[O-])cc1)c1cccc(N)c1` the AC50 was 3.55 µM (active).
`Oc1ccccc1CNn1cnnc1` was tested, and the “activity, negative = inhibition” value was -12.2%.
In the case of `COc1cc(CNCc2ccccn2)ccc1OCc1ccc(Cl)cc1Cl`, the AC50 is reported as 0.501 µM (active).
For `Fc1ccc(Cn2c(SCc3ccc(F)c(C(F)(F)F)c3)nnc2C(F)(F)F)cc1`, the AC50 was 20 µM (active).
In the case of `O=C(CCCN1C(=O)c2cccc3cccc(c23)C1=O)N1CCc2ccccc2C1`, the AC50 is reported as 5.01 µM (active).
For `O=C(Cc1c[nH]c2ccccc12)OCC(=O)c1ccccc1`, the AC50 was 22.4 µM (active).
With `O=C(Nc1ccc(Cl)cc1)N1CCc2[nH]c3ccccc3c2C1` the AC50 was 14.1 µM (active).
`COc1ccc(CC(=O)Nc2cccc(/C(C)=N/NC(=O)c3cccc([N+](=O)[O-])c3)c2)cc1` was tested, and the AC50 was 2 µM (active).
With `COc1ccc(CO/N=C/c2c(C)[nH]c(=O)[nH]c2=O)cc1` the “activity, negative = inhibition” value was -11.9%.
In the case of `O=C(N/N=C/c1ccco1)c1ccc(Br)o1`, the “activity, negative = inhibition” value is reported as -15.3%.
In the case of `O=S(=O)(c1ccccc1S(=O)(=O)N1CCCCC1)N1CCCCC1`, the AC50 is reported as 8.91 µM (active).
With `CN1CCCC[C@@H]1CCN1CCCCC1` the activity, negative = inhibition was -2.94% [at 11.4 µM].
In the case of `CCn1c(CNC(=O)COc2ccc(C(C)C)cc2)nnc1SCC(=O)Nc1cc(F)ccc1C`, the AC50 is reported as 10 µM (active).
Compound `C[C@@H]1CN2[C@H](c3ccc(Br)cc3)[C@H](C)CC[C@H]2C(=O)O1` has an activity, negative = inhibition of -28.2% [at 11.4 µM].
With `O=S(=O)(c1ccccc1)N1CCC[C@@]2(CCN(c3ccccc3)C2)C1` the AC50 was 5.01 µM (active).
In the case of `Cc1ccc(C)c(-c2nn(-c3cc(N4CCN(CCO)CC4)ccc3[N+](=O)[O-])c(=O)c3ccccc23)c1`, the AC50 is reported as 12.6 µM (active).
Compound `COc1ccc(C(O)c2nccn2Cc2ccccc2)cc1` (configuration not stated) has an activity, negative = inhibition of -29.5% [at 11.4 µM].
With `C=CCSc1ccsc1C(=O)O` the “activity, negative = inhibition” value was -6.67%.
For `O=C(O)c1ccc2c(c1)C(=O)N(C(Cc1ccc(O)cc1)C(=O)O)C2=O` (configuration not stated), the “activity, negative = inhibition” value was 5.23%.
With `Cc1ccc(NC(=O)C2CCN(S(=O)(=O)c3c(C)n[nH]c3C)CC2)nc1` the “activity, negative = inhibition” value was -20.6%.
In the case of `C=CCSc1nnc(NC(=O)COc2ccc3ccccc3c2)s1`, the “activity, negative = inhibition” value is reported as -10.4%.
In the case of `CC1=C(C)/C(=N\OC(=O)/C=C/c2ccccc2)C=CC1=O`, the “activity, negative = inhibition” value is reported as 1.54%.
For `COCCn1c(=O)c(-c2cc(F)cc(F)c2)nc2cnc(Nc3cccc(OC)c3)nc21`, the AC50 was 7.94 µM (active).
`CC(=O)Nc1ccc(S(=O)(=O)N2CCN(c3nc(NC4CCCC4)c4ccccc4n3)CC2)cc1` was tested, and the AC50 was 3.16 µM (active).
In the case of `O=C(O)CN(CCOCCOCCN(CC(=O)O)CC(=O)O)CC(=O)O`, the “activity, negative = inhibition” value is reported as 6.56%.
In the case of `Cc1c(C(=O)O)nc(/C=C\C(=O)O)[nH]c1=O`, the activity, negative = inhibition is reported as -3.36% [at 11.4 µM].
With `COc1cccc(Cn2c(=O)c(-c3cc(F)cc(F)c3)nc3cnc(N4CCNCC4)nc32)c1` the AC50 was 25.1 µM (active).
In the case of `C[C@@H](C(=O)NCc1cccc2ccccc12)[C@H]1C[C@]1(C)[C@H](NC(=O)OCc1ccccc1)c1ccccc1`, the AC50 is reported as 0.398 µM (active).
In the case of `CN(Cc1ccco1)c1ccnc(-c2ccoc2)n1`, the “activity, negative = inhibition” value is reported as -11.2%.
For `CCOc1ccc(NC(=O)C(=O)NCC2CCCN2CC)cc1` (configuration not stated), the “activity, negative = inhibition” value was -4.42%.
`CCC[C@H]1C(=O)N2C(N(C)C)=Nc3ccc(C)cc3N2C1=O` showed an activity, negative = inhibition of -23.4% [at 25.6 µM].
In the case of `CCc1cc(C(=O)OC)c(NC(=O)CCCC(=O)O)s1`, the “activity, negative = inhibition” value is reported as -11.2%.
`NC(N)=NC(N)=Nc1ccccc1` was tested, and the “activity, negative = inhibition” value was -12.3%.
For `CN(C)C(=O)c1ccc(-c2nc(NC3CCNCC3)c3ccccc3n2)cc1`, the “activity, negative = inhibition” value was 19.7%.
For `O=C(CCN1C(=O)C2C3C=CC(C3)C2C1=O)N1CCN(c2cccc(Cl)c2)CC1` (configuration not stated), the AC50 was 1.12 µM (active).
For `Cc1ncc(N=Nc2ccccc2Cl)c(-c2ccccc2)n1`, the “activity, negative = inhibition” value was -21.3%.
`COc1ccc2c3c(ccc2c1)N[C@H](C(=O)O)CC3` showed an activity, negative = inhibition of -10.2% [at 11.4 µM].
`CC(C)CN1CCC2(CC1)CCN(S(=O)(=O)c1ccccc1)CC2` was tested, and the “activity, negative = inhibition” value was -5.33%.
With `COCc1c(C(=O)OCC(=O)N2c3ccccc3NC(=O)C2(C)C)oc2ccccc12` the “activity, negative = inhibition” value was 0.0262%.
`COC(=O)c1nn(C23CC4CC(CC(C4)C2)C3)c2c1C(=O)N(c1ccc(F)cc1)C2=O` was tested, and the “activity, negative = inhibition” value was -13%.
In the case of `Cc1cc2nnc(SCC(=O)N3CCN(c4ccccc4)CC3)n2c(N)n1`, the AC50 is reported as 14.1 µM (active).
`COc1ccc(-c2nc3cnc(N4CCOCC4)nc3n(C[C@H]3CCCO3)c2=O)cc1` was tested, and the “activity, negative = inhibition” value was -3.59%.
`N#Cc1c(-c2ccccc2)nc2n(c1=O)CCS2` was tested, and the “activity, negative = inhibition” value was -1.65%.
`COc1ccc(NC(=O)N2CCCC3(CCN(S(=O)(=O)c4ccccc4)CC3)C2)cc1` was tested, and the AC50 was 7.94 µM (active).
